In this experiment the target is C-X-C chemokine receptor type 6 (Homo sapiens) (UniProt O00574). The experiment is described as follows: APJ beta-arrestin recruitment blockade alongside CXCR6 – cell-based, DiscoveRx, panel, CHO-K1, counter-screen for CXCR6 antagonist project, SAR follow-up (AID 651598). Conditions: CHO-K1 PathHunter beta-arrestin luminescence, antagonist mode; run 5, at 80 µM (top of the series). (Recruitment of arrestin is a read-out of receptor activation apart from second messengers.)
Chain of C-X-C chemokine receptor type 6 (Homo sapiens) (O00574 whole entry, looked up): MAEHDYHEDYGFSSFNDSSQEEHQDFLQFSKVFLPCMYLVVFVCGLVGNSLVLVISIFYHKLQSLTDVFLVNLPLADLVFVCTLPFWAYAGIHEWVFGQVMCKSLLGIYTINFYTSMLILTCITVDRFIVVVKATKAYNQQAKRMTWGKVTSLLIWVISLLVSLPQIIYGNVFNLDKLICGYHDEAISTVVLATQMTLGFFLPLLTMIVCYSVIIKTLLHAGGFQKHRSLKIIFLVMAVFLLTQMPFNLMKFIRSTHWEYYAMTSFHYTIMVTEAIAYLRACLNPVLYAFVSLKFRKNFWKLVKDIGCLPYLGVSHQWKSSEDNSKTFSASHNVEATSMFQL

Where “and” joins values, the source holds several entries; their conditions need not be identical. Equal values may be shown once.

A word on the inhibition: it is the percentage by which the read-out fell short of the control. Read a high inhibition as strong suppression. With `COc1cc(C(=O)NC2CC3CCC(C2)N3CC(=O)Nc2ccccc2)cc(OC)c1OC` (stereo not drawn), the inhibition was 45.3% and 9.45%.

`COc1cc(C(=O)NC2CCN(CC(=O)Nc3ccccc3)CC2)cc(OC)c1OC` had an inhibition of 12%.

On to `COc1cc(C(=O)NC2CC3CCCC(C2)N3CC(=O)Nc2ccccc2)cc(OC)c1OC` (stereo not drawn), for which the inhibition is 85.4% and 45.2% and 22.2%.

(Values after PubChem BioAssay AID651598 (Sanford-Burnham Center for Chemical Genomics, 2012).)
